# Measured values as given in PubChem BioAssay AID1117284 (Broad Institute, 2014).
# Entries with a potency or affinity are not part of this list. Values without a mark were called inactive.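 The calls were made as follows: active = viability signal drop whose fitted half-maximal concentration is at most twice the top valid dose; inconclusive = flat partial drop or unreliable curve fit; inactive = the rest.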
# Experiment: lung carcinoma cell viability loss – CellTiter-Glo luminescence, dry powder, set 17, dose response (AID 1117284)
# Settings: A549 viability, CellTiter-Glo ATP luminescence, 72 h; series mostly up to 26 µM; activity change, negative = cytotoxic: at the top concentration
row,SMILES,"activity change, negative = cytotoxic"
1,C[C@@H](O)C#Cc1ccc2c(c1)O[C@@H](CN(C)Cc1cccnc1)[C@@H](C)CN([C@@H](C)CO)S2(=O)=O,8.93%
2,CNC[C@@H]1Oc2cc(Br)ccc2S(=O)(=O)N([C@@H](C)CO)C[C@@H]1C,11.6%
3,C[C@@H](O)C#Cc1ccc2c(c1)O[C@@H](CN(C)S(=O)(=O)c1ccc(-c3ccccc3)cc1)[C@@H](C)CN([C@@H](C)CO)S2(=O)=O,15.3%
4,CO[C@H]1CN(C)C(=O)c2ccc(NC(=O)c3ccc(F)cc3)cc2OC[C@H](C)N(C(=O)c2ccc(F)cc2)C[C@@H]1C,18.3%
5,C[C@@H](O)C#Cc1ccc2c(c1)O[C@@H](CN(C)C(=O)c1ccc(-c3ccccc3)cc1)[C@@H](C)CN([C@@H](C)CO)S2(=O)=O,22.5%
6,C[C@H](CO)N1C[C@H](C)[C@H](CN(C)Cc2ccc(-c3ccccc3)cc2)Oc2cc(C#C[C@@H](C)O)ccc2S1(=O)=O,16.2%
7,C[C@H]1CN([C@@H](C)CO)S(=O)(=O)c2ccc(Br)cc2O[C@H]1CN(C)Cc1ccc(-c2ccccc2)cc1,3.58%
8,C[C@@H](O)C#Cc1ccc2c(c1)O[C@@H](CN(C)Cc1ccncc1)[C@@H](C)CN([C@@H](C)CO)S2(=O)=O,24.1%
